# In ChEMBL document CHEMBL1961873, “Compounds: GSK PKIS; Assays: Nanosyn kinase panel” (2012):
# Tests used:
# [1] = target: Sphingosine kinase 1 (Homo sapiens) (UniProt Q9NYA1); settings: at 1 µM;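 note: mean SPHK1 inhibition value reported from the GSK PKIS kinase panel screen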
# [2] = target: T1, Sphingosine kinase 2 (Homo sapiens) (UniProt Q9NRA0); settings: at 0.1 µM
# T1 sequence (whole entry): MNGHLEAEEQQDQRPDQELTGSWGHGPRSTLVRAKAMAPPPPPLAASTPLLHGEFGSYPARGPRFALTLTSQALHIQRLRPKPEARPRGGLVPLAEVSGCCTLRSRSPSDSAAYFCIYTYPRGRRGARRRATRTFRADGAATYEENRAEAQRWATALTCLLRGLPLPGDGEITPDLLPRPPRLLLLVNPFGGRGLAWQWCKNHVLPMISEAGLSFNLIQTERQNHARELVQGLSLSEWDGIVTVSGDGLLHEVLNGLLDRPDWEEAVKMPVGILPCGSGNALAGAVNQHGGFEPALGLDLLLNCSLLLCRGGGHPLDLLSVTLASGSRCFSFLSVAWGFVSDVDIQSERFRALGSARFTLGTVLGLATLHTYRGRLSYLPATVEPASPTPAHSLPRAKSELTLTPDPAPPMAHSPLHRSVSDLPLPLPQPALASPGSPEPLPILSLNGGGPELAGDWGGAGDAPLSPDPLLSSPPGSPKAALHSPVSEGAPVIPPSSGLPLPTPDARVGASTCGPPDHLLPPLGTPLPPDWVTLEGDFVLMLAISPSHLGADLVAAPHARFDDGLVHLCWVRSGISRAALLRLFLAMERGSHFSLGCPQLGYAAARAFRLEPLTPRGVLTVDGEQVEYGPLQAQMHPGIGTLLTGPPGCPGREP
# [3] = target: T1, Sphingosine kinase 2 (Homo sapiens); settings: at 1 µM
# [4] = target: Casein kinase II subunit alpha (Homo sapiens) (UniProt P68400); settings: at 0.1 µM
# [5] = target: Casein kinase II subunit alpha (Homo sapiens) (UniProt P68400); settings: at 1 µM
# [6] = target: T2, Inhibitor of nuclear factor kappa-B kinase subunit alpha (Homo sapiens) (UniProt O15111); settings: at 0.1 µM
# T2 sequence (whole entry): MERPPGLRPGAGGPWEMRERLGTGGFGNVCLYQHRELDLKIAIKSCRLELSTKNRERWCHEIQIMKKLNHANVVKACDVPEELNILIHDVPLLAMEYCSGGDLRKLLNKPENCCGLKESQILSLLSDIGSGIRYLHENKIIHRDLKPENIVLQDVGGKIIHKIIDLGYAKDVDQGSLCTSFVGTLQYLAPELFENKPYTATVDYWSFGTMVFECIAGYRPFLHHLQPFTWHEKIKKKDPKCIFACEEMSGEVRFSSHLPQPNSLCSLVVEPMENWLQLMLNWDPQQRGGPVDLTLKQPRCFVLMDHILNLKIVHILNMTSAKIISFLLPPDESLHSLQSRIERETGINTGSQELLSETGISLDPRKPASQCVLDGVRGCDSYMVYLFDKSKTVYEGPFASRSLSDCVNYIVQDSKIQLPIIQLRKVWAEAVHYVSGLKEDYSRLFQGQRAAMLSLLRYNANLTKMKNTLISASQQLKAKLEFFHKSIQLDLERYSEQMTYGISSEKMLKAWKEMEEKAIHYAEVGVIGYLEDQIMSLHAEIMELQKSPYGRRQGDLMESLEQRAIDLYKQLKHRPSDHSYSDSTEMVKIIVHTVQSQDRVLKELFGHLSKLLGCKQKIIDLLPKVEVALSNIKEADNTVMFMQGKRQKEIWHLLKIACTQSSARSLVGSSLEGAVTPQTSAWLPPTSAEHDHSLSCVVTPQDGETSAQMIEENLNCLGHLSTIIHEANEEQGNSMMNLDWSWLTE
# [7] = target: T2, Inhibitor of nuclear factor kappa-B kinase subunit alpha (Homo sapiens); settings: at 1 µM
# [8] = target: T3, Inhibitor of nuclear factor kappa-B kinase subunit beta (Homo sapiens) (UniProt O14920); settings: at 0.1 µM
# T3 sequence (whole entry): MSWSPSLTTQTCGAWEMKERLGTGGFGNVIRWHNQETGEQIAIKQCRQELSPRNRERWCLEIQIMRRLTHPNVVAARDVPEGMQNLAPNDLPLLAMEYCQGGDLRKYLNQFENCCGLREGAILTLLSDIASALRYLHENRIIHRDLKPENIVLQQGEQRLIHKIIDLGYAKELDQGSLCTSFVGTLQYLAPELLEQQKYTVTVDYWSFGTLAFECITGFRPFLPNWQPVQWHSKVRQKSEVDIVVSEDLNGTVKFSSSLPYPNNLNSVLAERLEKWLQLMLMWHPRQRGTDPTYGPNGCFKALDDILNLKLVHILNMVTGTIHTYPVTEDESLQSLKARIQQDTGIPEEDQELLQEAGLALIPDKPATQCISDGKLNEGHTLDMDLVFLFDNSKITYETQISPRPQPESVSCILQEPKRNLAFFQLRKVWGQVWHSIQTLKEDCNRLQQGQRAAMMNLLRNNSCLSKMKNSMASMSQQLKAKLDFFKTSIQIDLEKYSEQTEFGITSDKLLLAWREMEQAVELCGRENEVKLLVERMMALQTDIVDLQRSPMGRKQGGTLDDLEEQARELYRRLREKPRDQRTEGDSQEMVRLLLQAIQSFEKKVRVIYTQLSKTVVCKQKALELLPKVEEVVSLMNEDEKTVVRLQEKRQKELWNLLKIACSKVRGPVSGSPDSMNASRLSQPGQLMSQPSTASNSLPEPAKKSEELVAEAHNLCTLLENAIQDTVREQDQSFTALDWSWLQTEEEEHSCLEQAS
# [9] = target: T3, Inhibitor of nuclear factor kappa-B kinase subunit beta (Homo sapiens); settings: at 1 µM
# [10] = target: T4, Inhibitor of nuclear factor kappa-B kinase subunit epsilon (Homo sapiens) (UniProt Q14164); settings: at 0.1 µM;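 note: mean inhibition of IKKε reported, from the GSK PKIS dataset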
# T4 sequence (whole entry): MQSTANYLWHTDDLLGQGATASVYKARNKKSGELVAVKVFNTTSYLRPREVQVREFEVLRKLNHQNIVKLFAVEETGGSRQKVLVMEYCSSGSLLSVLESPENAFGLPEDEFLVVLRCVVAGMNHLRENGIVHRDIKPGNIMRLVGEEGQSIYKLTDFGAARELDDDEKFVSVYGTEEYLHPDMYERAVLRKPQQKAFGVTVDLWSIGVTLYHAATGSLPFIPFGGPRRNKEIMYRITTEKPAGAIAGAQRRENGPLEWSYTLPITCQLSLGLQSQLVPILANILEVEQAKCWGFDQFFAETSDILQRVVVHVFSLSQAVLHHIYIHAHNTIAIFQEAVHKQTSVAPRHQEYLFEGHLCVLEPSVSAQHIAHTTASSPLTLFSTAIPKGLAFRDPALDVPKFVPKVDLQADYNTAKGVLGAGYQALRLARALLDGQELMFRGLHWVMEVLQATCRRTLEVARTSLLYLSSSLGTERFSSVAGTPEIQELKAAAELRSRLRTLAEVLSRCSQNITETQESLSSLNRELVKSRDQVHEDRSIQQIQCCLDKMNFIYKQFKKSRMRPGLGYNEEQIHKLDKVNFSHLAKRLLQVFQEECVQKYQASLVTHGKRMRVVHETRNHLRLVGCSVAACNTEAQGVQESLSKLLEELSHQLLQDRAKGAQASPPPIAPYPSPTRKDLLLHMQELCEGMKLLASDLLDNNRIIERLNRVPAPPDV
# Chain of Casein kinase II subunit alpha (Homo sapiens) (P68400 whole entry, looked up): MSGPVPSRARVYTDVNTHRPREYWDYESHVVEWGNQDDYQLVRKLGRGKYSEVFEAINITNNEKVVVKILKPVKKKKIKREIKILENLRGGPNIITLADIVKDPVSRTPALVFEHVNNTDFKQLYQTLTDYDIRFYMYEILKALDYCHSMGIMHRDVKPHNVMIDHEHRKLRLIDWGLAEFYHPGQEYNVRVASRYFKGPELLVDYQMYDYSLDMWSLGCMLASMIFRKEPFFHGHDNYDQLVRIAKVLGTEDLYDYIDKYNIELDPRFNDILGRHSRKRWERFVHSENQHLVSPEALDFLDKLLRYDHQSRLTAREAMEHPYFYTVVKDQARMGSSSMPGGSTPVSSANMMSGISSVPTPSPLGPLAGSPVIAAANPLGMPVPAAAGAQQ
# Chain of Sphingosine kinase 1 (Homo sapiens) (Q9NYA1 whole entry): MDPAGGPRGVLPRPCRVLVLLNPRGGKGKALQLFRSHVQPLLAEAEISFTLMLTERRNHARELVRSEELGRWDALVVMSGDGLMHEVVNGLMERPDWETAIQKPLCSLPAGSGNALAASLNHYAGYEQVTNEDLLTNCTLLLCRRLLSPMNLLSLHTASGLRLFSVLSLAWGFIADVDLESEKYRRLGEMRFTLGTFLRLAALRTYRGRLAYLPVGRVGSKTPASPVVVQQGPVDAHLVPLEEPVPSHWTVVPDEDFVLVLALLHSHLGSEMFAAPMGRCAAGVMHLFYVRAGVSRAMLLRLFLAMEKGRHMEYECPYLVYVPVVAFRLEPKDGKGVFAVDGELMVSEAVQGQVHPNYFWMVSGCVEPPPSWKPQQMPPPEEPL
smiles,measurement,setting,value
COc1cc(N2CCN(C(C)C)CC2)ccc1Nc1nc(Nc2ccc(F)cc2C(=O)NC[C@@H](O)CO)c2cc[nH]c2n1,inhibition,[1],5.85%
same,inhibition,[2],0.95%
same,inhibition,[3],0.89%
same,inhibition,[4],4.77%
same,inhibition,[5],15.7%
same,inhibition,[6],6.97%
same,inhibition,[7],11.1%
same,inhibition,[8],7.85%
same,inhibition,[9],9.5%
same,inhibition,[10],8.4%
